Shown is part of a subset that was picked to be rich in hits.
ST2 IL33 inh: blocks human ST2 binding to IL-33. inhibition, % for hits at 17 µM. AlphaLISA ST2-Fc/biotin-IL-33 interaction, 1 h. Q01638. actives 2.3% (n = 78,000). AID 1259354; in the data active means inhibition above about 30%
Target sequence (Q01638 whole entry, looked up): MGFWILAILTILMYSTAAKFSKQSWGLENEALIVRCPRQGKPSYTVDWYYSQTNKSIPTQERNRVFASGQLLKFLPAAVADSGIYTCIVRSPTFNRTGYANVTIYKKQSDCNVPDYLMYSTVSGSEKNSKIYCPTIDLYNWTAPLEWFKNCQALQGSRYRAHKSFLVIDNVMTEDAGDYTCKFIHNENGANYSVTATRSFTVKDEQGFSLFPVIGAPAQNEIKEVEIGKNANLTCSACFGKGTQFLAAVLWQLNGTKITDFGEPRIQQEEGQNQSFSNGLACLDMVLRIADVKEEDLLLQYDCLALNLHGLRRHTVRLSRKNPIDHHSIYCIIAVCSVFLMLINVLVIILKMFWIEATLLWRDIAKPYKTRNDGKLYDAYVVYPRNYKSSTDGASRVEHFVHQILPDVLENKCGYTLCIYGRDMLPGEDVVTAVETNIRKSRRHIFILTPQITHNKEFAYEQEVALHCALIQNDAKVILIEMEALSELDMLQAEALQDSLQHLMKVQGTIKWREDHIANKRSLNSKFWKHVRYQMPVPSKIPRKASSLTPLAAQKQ
* marks the source's active call; other numbers are inactive results; ! = not active in a repeat.

For CCc1ccc(Nc2ncnc3c2cnn3-c2ccccc2)cc1 the results were ST2 IL33 inh inactive.
`O=C1NC[C@@H](CCC(=O)N2CCN(c3ccccn3)CC2)N2C[C@@H](NCc3ccc(F)cc3)C[C@@H]12` gave ST2 IL33 inh inactive.
Screening O=C(CN1C(=O)CCc2cc(S(=O)(=O)N3CCCC3)ccc21)NC1CC1 returned ST2 IL33 inh inactive.
For CCOC(=O)N1CCN(c2cc(C(C)C)nc(C)n2)CC1 the results were ST2 IL33 inh inactive.
For COc1ccc(N=C2SCC(=O)N2c2ccc(OC)cc2)cc1 the results were ST2 IL33 inh inactive.
`O=S(=O)(c1ccc(Cl)c(Cl)c1)N1CCCCC1` gave ST2 IL33 inh inactive.
`CN1C[C@@H](NC(=O)Nc2cccc(F)c2)C[C@H]1c1nc(-c2ccc(F)cc2)no1` gave ST2 IL33 inh 36%*.
Screening Cc1cc([N+](=O)[O-])ccc1NC(=O)COc1ccc(C(C)C)cc1 returned ST2 IL33 inh inactive.
O=[N+]([O-])c1ccc(N2CCN(Cc3ccccc3)CC2)c(S(=O)(=O)N2CCOCC2)c1 was read as ST2 IL33 inh inactive.
`CCN(CC)C(=O)c1ccc([N+](=O)[O-])o1` gave ST2 IL33 inh inactive.
Screening CCc1ccc(S(=O)(=O)N(CC)CC)cc1 returned ST2 IL33 inh inactive.
Screening Cc1ccc(-n2c(SCC(=O)Nc3ccccc3F)nc3c(c2=O)SCC3)cc1 returned ST2 IL33 inh 32%*.
Screening COc1cc2c(cc1OC)C(C(=O)NC(C)C)C1c3ccccc3CCN1C2=O (stereo not given) returned ST2 IL33 inh inactive.
Screening O=C1NC(=Nc2ccccc2)S/C1=C/c1ccc(F)c(Br)c1 returned ST2 IL33 inh 43%*.
`O=C1CCc2nc3sc4c(c3c(=O)n2N1)CCCC4` gave ST2 IL33 inh inactive.
COc1ccc(C[C@H](NC(=O)[C@@]2(O)C[C@@H](O)[C@H](O)[C@@H](NC(=O)c3cccnc3)C2)C(N)=O)cc1 was read as ST2 IL33 inh inactive.
`O=c1[nH]c2c(s1)C(c1ccc(Cl)cc1)C1C3CCC(C3)C1S2` (stereo not given) gave ST2 IL33 inh inactive.
`Cc1ccc(-n2c(SCc3ccccc3)nc3c(c2=O)SCC3)cc1` gave ST2 IL33 inh 30%*!.
For O=C1C(=C(O)c2ccccc2)NS(=O)(=O)c2ccccc21 the results were ST2 IL33 inh inactive.
Cn1cc(NC(=O)c2cccc(CN3CCN(CC4CCCO4)CC3)c2)cn1 (stereo not given) was read as ST2 IL33 inh inactive.
For COc1ccc(NC2=CC(=NS(=O)(=O)c3cc(C)ccc3C)c3ccccc3C2=O)cc1 the results were ST2 IL33 inh 95%*.
For COc1ccc(CNc2ccc3c(c2)ncn3C2CCCCC2)cc1OC the results were ST2 IL33 inh 33%*.
COc1ccc(-n2c(SCC(N)=O)nc3c([nH]c4ccccc43)c2=O)cc1 was read as ST2 IL33 inh inactive.
Cc1ncc2c(c1CNC(=O)/C=C/c1cccs1)CCN(C(=O)COc1ccccc1)C2 was read as ST2 IL33 inh inactive.
`CC(=O)Nc1ccc(NC2=CC(=NS(=O)(=O)c3ccccc3)c3ccccc3C2=O)cc1` gave ST2 IL33 inh 83%*.
`CC1=C[C@@H](CNC(=O)c2ccc(C#N)cc2)[C@H](C(C)C)C[C@H]1CC(=O)Nc1ccccn1` gave ST2 IL33 inh 81%*.
For CN(CCc1ccccn1)c1ncccc1CNC(=O)C1(C)CC1 the results were ST2 IL33 inh inactive.
Screening COc1ccc(CN2CCC3(CCNCC3)C2)cc1Cn1cncn1 returned ST2 IL33 inh inactive.
Screening CC(=O)N(c1ccc2oc(=O)sc2c1)S(=O)(=O)c1ccc(C)cc1C returned ST2 IL33 inh inactive.
Screening O=C(c1ccco1)N1CCN(C(=O)c2cccn3c(=O)c4c5c(sc4nc23)CCCC5)CC1 returned ST2 IL33 inh inactive.
COc1ccc2cc3cc(C(=O)Nc4cc(Cl)ccc4OC)oc3nc2c1 was read as ST2 IL33 inh inactive.
Cc1onc(-c2ccccc2Cl)c1C(=O)Nc1sc2c(c1C#N)CCC(C)C2 (stereo not given) was read as ST2 IL33 inh inactive.
`CC(=O)NC1=C(N2CCOCC2)C(=O)c2nonc2C1=O` gave ST2 IL33 inh inactive.
For Cc1ccccc1C(=O)Nc1cccc([N+](=O)[O-])c1 the results were ST2 IL33 inh inactive.
Cc1sc2ncnc(Sc3nnnn3-c3ccccc3)c2c1C was read as ST2 IL33 inh 44%*.
`COc1ccc(Br)cc1/C=C1/SC(N2CCOCC2)=NC1=O` gave ST2 IL33 inh inactive.
`CCN1CCN(C(=O)c2cn(C)c(=O)c3c2c2ccccc2n3C)CC1` gave ST2 IL33 inh inactive.
O=C1CC(c2ccc(F)c(Br)c2)c2ccc3ccccc3c2N1 (stereo not given) was read as ST2 IL33 inh inactive.
`COc1ccc(Cn2c(SCC#N)nc3c(sc4cccc(F)c43)c2=O)cc1` gave ST2 IL33 inh inactive.
For CCCOc1ccc2oc(=O)c3c(c2c1)CCCN3C(=O)CN1CCCCCC1 the results were ST2 IL33 inh inactive.
For Cc1cc2c(cc1[N+](=O)[O-])C(=O)c1cc3ccccc3nc1-2 the results were ST2 IL33 inh 36%*.
Cc1cc(NC(=O)/C=C\c2ccc3c(c2)OCO3)nc2c1c(=O)oc1ccccc12 was read as ST2 IL33 inh 43%*.
For COc1ccc(NC(=O)c2oc3ccccc3c2NC(=O)C(C)(C)C)c(OC)c1 the results were ST2 IL33 inh inactive.
O=C(CN1CCN(Cc2ccccc2F)S1(=O)=O)Nc1ccc2c(c1)OCO2 was read as ST2 IL33 inh inactive.
Screening O=C(NC1c2ccccc2-c2ccccc21)c1cc2n(n1)CCCNC2 returned ST2 IL33 inh inactive.
`COc1cccc(-c2nc(S(=O)(=O)c3ccccc3)c(N(C)C)o2)c1` gave ST2 IL33 inh inactive.
`COc1ccc(-c2csc(=Nc3ccccc3)n2CCO)cc1F` gave ST2 IL33 inh 48%*.
Screening COc1cccc(C2CCN2C(=O)Nc2n[nH]c(CCc3ccccc3)n2)c1 (stereo not given) returned ST2 IL33 inh inactive.
For COc1ccc(-c2ccc(/C=C3/C(=O)NN(c4ccc(C)c(Cl)c4)C3=O)o2)c([N+](=O)[O-])c1 the results were ST2 IL33 inh 41%*.
Screening c1ccc2oc(CN3Cc4[nH]cnc4C[C@H]3c3nc(-c4ccc5c(c4)OCO5)no3)cc2c1 returned ST2 IL33 inh 61%*.
COc1cc(/C=C2/C(=O)N(c3ccc(Br)cc3)N=C2C)cc([N+](=O)[O-])c1O was read as ST2 IL33 inh inactive.
For Cc1cccc(C)c1NC(=O)CN(C)S(=O)(=O)c1ccc(Cl)cc1 the results were ST2 IL33 inh inactive.
Screening Cc1ccc(N2NC(=O)/C(=C/c3ccc(OCc4ccccc4)cc3)C2=O)cc1Cl returned ST2 IL33 inh inactive.
COCCCNC(=O)Cn1cnc2sc3c(c2c1=O)CCCC3 was read as ST2 IL33 inh inactive.
Screening CC(NC(=O)c1ccc(F)cc1)C1CC1 (stereo not given) returned ST2 IL33 inh inactive.
`CC1=C(C#N)c2nc(N)c(C#N)c(C)c2/C1=C\c1cccc([N+](=O)[O-])c1` gave ST2 IL33 inh inactive.
Screening COc1ccc(S(=O)(=O)N2CCN(c3nc(C)cc(N4CCOCC4)n3)CC2)cc1C returned ST2 IL33 inh inactive.
Screening Cc1ccc(-n2ncc3c(=O)n(-c4ccc(C)c(C)c4)c(C)nc32)cc1 returned ST2 IL33 inh inactive.
`CN1C[C@@H](NC(=O)c2ccccn2)C[C@H]1c1nc(-c2ccccn2)no1` gave ST2 IL33 inh inactive.
